Common to all, as to assay type: functional
Experiment [1] has as its system Plasmodium falciparum. The experiment is described as follows: GSK_TCMDC: Inhibition of Plasmodium falciparum 3D7 in whole red blood cells, using parasite LDH activity as an index of growth. Test compounds present at 2uM.
Experiment [2] has as its system Plasmodium falciparum. The experiment can be described thus: GSK_TCMDC: Inhibition of Plasmodium falciparum Dd2 in whole red blood cells, using parasite LDH activity as an index of growth. Test compounds present at 2uM.
Experiment [3] deals with HepG2. The experiment is described as follows: GSK_TCMDC: Percent inhibition of human HepG2 cell line. Test compounds present at 10uM.

As to `O=c1c2ccccc2[nH]c2cc(Cl)ccc12`, the Inhibition (as a rule, the percentage by which the read-out fell short of the control) in experiment [1] is recorded as 95%; in experiment [2] it was 86%; in experiment [3] it was 24%.
`CC(C)COc1ccc(Cl)cc1Nc1nc(-c2nc3ccccc3[nH]2)cs1.Cl`: the values for the Inhibition in experiment [1], in experiment [2] and in experiment [3] were 96%, 29% and 2%, respectively.
As for `OC(c1cccc2ccccc12)C1CN(CCc2ccccc2)CCC1(O)c1ccccc1` (configuration not stated), the Inhibition is reported as 99% in experiment [1], 100% in experiment [2] and 0% in experiment [3].
On the same counts, the results for `CC(C)NCc1cccc(-c2ccc(-c3nc4ccccc4[nH]3)cc2)c1.O=C(O)C(F)(F)F` are 100%, 66% and 4%.
For `O=C(Nc1ccccc1)c1c[nH]cn1`, the Inhibition turned out to be 92% in experiment [1], 0% in experiment [2] and 0% in experiment [3].
Consider `COc1ccc2c(=NN=Cc3cccc(F)c3)cc(C)[nH]c2c1`, for which the results for the Inhibition in experiment [1], in experiment [2] and in experiment [3] were 100%, 100% and 17%, respectively.
Take `Cc1cc(N/N=C/c2ccccc2[N+](=O)[O-])c2cc(F)ccc2n1`: the Inhibition came to 100% in experiment [1], 100% in experiment [2] and 18% in experiment [3].
Turning to `O=C(NNC(=O)c1ccc(CCN2CCC(c3nc(COCC(F)(F)F)c(-c4ccc(F)cc4)o3)CC2)cc1)Nc1ccc(Oc2ccccc2)cc1`, the Inhibition in experiment [1] is reported as 100%; in experiment [2] it was 89%; in experiment [3], 38%.
On the same counts, the results for `COc1cccc(-c2cnc(N)c(-c3nc4ccc(C(F)(F)F)cc4[nH]3)c2)c1.Cl` are 99%, 30% and 5%.
On to `O=C(Nc1cccc(-c2nn3ccccc3c2-c2ccnc(Nc3ccc(C(=O)N4CCOCC4)cc3)n2)c1)c1c(F)cccc1F`, for which the results for the Inhibition in experiment [1], in experiment [2] and in experiment [3] were 99%, 97% and 72%, respectively.
On the same counts, the results for `CCOc1cc(Cc2cnc(N)nc2N)cc(OCC)c1-n1cccc1` [EPIROPRIM] are 98%, 0% and 0%.
Turning to `CCOc1ccc(Br)cc1/C=C/C(=O)Nc1ccc2c(c1)CCCN(C)C2.O=C(O)C(F)(F)F`, the Inhibition is 90% in experiment [1], 17% in experiment [2] and 40% in experiment [3].
The matching figures for `COc1ccc(-c2cccc(NC(=O)c3cccc(Cl)c3)c2)cc1CNC(C)C.O=C(O)C(F)(F)F`: 100%, 8% and 15%.
On the same counts, the results for `Cn1cnc2nc(NCCc3ccccc3)nc(NCc3cccc4ccccc34)c21` are 95%, 98% and 16%.
On the same counts, the results for `CCC[C@@H]([C@@H](CC1CCCCC1)C(=O)N[C@H](C(=O)Nc1nccs1)C(C)(C)SCCOCCOCC)N(O)C=O` are 100%, 97% and 40%.
In the case of `CCNC(=O)Nc1ccc(N(C)c2ccnc(Nc3ccc(CS(C)(=O)=O)cc3)n2)cc1.Cl`, the Inhibition turned out to be 100% in experiment [1], 99% in experiment [2] and 0% in experiment [3].
On to `FC(F)(F)c1cc(C(F)(F)F)c2cc(CNCCCNc3nc4ccccc4[nH]3)[nH]c2c1`, for which the values for the Inhibition in experiment [1], in experiment [2] and in experiment [3] were 100%, 99% and 99%, respectively.
For `COc1ccc(C(=O)NC(Nc2ccc([N+](=O)[O-])cc2)C(Cl)(Cl)Cl)cc1` (configuration not stated), the Inhibition in experiment [1] turned out to be 95%; in experiment [2], 83%; in experiment [3], 15%.
With `CN(C)CCC1CCN(CCS(=O)(=O)c2cccc(Nc3ccc(-c4cccc(F)c4)cn3)c2)CC1`, the Inhibition in experiment [1] is given as 100%; in experiment [2], 59%; in experiment [3], 94%.
On to `COc1ccccc1-n1ccnc1SCC(=O)Nc1cccc(C(F)(F)F)c1`, for which the Inhibition in experiment [1] is 95%; in experiment [2] it was 96%; in experiment [3], 1%.
With `CCN(CC)CCNc1ccnc2ccc3ccccc3c12`, the results for the Inhibition in experiment [1], in experiment [2] and in experiment [3] were 100%, 67% and 5%, respectively.
On the same counts, the results for `CCCCCN1CCCN(Cc2cccc(NC(=O)c3ccc4ccccc4c3)c2)CC1.O=C(O)C(F)(F)F` are 86%, 16% and 27%.
Regarding `O=C(CSc1nccn1C1CCCC1)Nc1cc(C(F)(F)F)ccc1Cl`, the Inhibition in experiment [1] is 96%; in experiment [2] it was 94%; in experiment [3], 0%.
Regarding `Cc1c(-c2ccc3c(c2)C(NCCCN2CCCCC2)CC3)cnc(N)c1C.Cl` (configuration not stated), the Inhibition in experiment [1] was determined as 97%; in experiment [2], 3%; in experiment [3], 4%.
As to `N#CC(c1ccc(F)cc1)c1ccc2c(C(F)(F)F)cc(C(F)(F)F)nc2n1` (configuration not stated), the Inhibition was found to be 97% in experiment [1], 89% in experiment [2] and 9% in experiment [3].
On the same counts, the results for `Cc1cccc2nc(-c3ccc(-c4ccc(CN5CCN(c6cnccn6)CC5)cc4)s3)[nH]c12.O=C(O)C(F)(F)F` are 94%, 42% and 11%.
The matching figures for `COc1ccc(CCNCC(O)c2cccc(Br)c2)c(Cl)c1OC.Cl` (configuration not stated): 87%, 70% and 18%.
`CCC(Nc1noc(-c2c(-c3ccccc3)noc2C)n1)c1ccccc1` (configuration not stated): the Inhibition turned out to be 99% in experiment [1], 85% in experiment [2] and 4% in experiment [3].
On the same counts, the results for `O=C(O)C(F)(F)F.c1cc(CN2CCN(CCN3CCOCC3)CC2)cc(-c2csc(-c3nc4ccccc4[nH]3)c2)c1` are 100%, 99% and 27%.

For the origin of these results see ChEMBL document CHEMBL1157539, “Thousands of chemical starting points for antimalarial lead identification” (Nature, 2010).
